Assay results as given in PubChem BioAssay (Tox21).
Where “and” joins values, the source holds several entries; their conditions need not be identical. Equal entries are not always repeated. Results filed as inconclusive are left out. Entries that show only a call come without a potency. Calls of active or inactive are those of the source. Calls come from the whole dose curve; as a rule, active = well fitted curve in the direction sought with a large enough effect in the repeat runs; inconclusive = weak or mixed curves; inactive = no such curve, though single readings can be large; an effect the other way counts as inactive or inconclusive.

What was measured:
[1] = A CellTox Green Cytotoxicity Assay to monitor cytotoxicity in HEK293 cells - 32 hour (AID 1224881); note: nearly all actives have a fitted effect of over 40% in size; note: potency is the fitted concentration of half-maximal effect
Procedure, shortened: (§1)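 Real-time, in one plate: 600 HEK293 cells/well with dead-cell DNA dye, pinned compound after 5 h, 37 C incubation over 40 h; viable cells give no appreciable fluorescence.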

[2] = A CellTox Green Cytotoxicity Assay to monitor cytotoxicity in HepG2 cells - 0 hour (AID 1224882); note: nearly all actives have a fitted effect of over 35% in size; note: potency is the fitted concentration of half-maximal effect
Procedure, shortened: (§2)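 Cytotoxicity was tracked as dead-cell DNA fluorescence in HepG2 cells treated with test compounds at 37 C; each time-point value comes from one kinetic series spanning 0, 8, 16, 24, 32 and 40 h.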

[3] = A CellTox Green Cytotoxicity Assay to monitor cytotoxicity in HepG2 cells - 32 hour (AID 1224883); note: nearly all actives have a fitted effect of over 50% in size; note: potency is the fitted concentration of half-maximal effect
Procedure, shortened: as §2

[4] = A CellTox Green Cytotoxicity Assay to monitor cytotoxicity in HEK293 cells - 8 hour (AID 1224884); note: nearly all actives have a fitted effect of over 35% in size; note: potency is the fitted concentration of half-maximal effect
Procedure, shortened: as §1

[5] = qHTS RealTime-Glo MT Cell Viability Assay in HepG2 cells - 16 hour (AID 1224885); note: nearly all actives have a fitted effect of over 50% in size; note: potency is the fitted concentration of half-maximal effect
Procedure, shortened: (§3)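 Luminescence read-out: viable HepG2 cells reduce a prosubstrate to a NanoLuc substrate, giving a signal proportional to live cell number. Reads taken at 0, 8, 16, 24, 32 and 40 h of compound exposure at 37 C.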

[6] = qHTS RealTime-Glo MT Cell Viability Assay in HEK293 cells - 8 hour (AID 1224887); note: nearly all actives have a fitted effect of over 50% in size; note: potency is the fitted concentration of half-maximal effect
Procedure, shortened: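 Kinetic, non-lysing viability readout. Seed HEK293 (600/well) with reagent, incubate 5 h at 37 C/5% CO2, pin 23 nL compound in DMSO, incubate at 37 C, read luminescence at 0, 8, 16, 24, 32, 40 h.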

[7] = A CellTox Green Cytotoxicity Assay to monitor cytotoxicity in HEK293 cells - 16 hour (AID 1224888); note: nearly all actives have a fitted effect of over 35% in size; note: potency is the fitted concentration of half-maximal effect
Procedure, shortened: as §1

[8] = qHTS RealTime-Glo MT Cell Viability Assay in HepG2 cells - 0 hour (AID 1224889); note: nearly all actives have a fitted effect of over 50% in size
Procedure, shortened: as §3

[9] = A CellTox Green Cytotoxicity Assay to monitor cytotoxicity in HepG2 cells - 8 hour (AID 1224890); note: nearly all actives have a fitted effect of over 45% in size; note: potency is the fitted concentration of half-maximal effect
Procedure, shortened: as §2

[10] = qHTS RealTime-Glo MT Cell Viability Assay in HEK293 cells - 24 hour (AID 1224886)
Procedure, shortened: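 Nonlytic real-time viability readout: viable cells convert prosubstrate to NanoLuc substrate, giving luminescence proportional to live cell number. HEK293, 600 cells/well, compound added after 5 h, continuous culture at 37 C.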

Row | SMILES | Potency [1] | Potency [2] | Potency [3] | Potency [4] | Potency [5] | Potency [6] | Potency [7] | outcome [8] | Potency [9] | Potency [10]
1 | CC(C)(C)N(NC(=O)c1ccc(Cl)cc1)C(=O)c1ccccc1 | inactive | inactive | inactive | inactive | inactive | inactive | inactive | inactive | inactive | 
2 | CCNC(=O)NC(=O)/C(C#N)=N/OC | inactive | inactive | inactive | inactive | inactive | inactive |  | inactive | inactive | inactive
3 | CCOC(=O)c1cn2nc(OP(=S)(OCC)OCC)cc2nc1C | inactive | inactive | inactive | inactive | inactive | 17.4 µM (active) | inactive |  | inactive | 
4 | CCCC[N+]1(C)[C@@H]2CC(OC(=O)[C@H](CO)c3ccccc3)C[C@H]1[C@@H]1O[C@@H]12 (stereo not given in full) | inactive | inactive | inactive | inactive | inactive | inactive | inactive | inactive | inactive | 
5 | CCCCCCCCP(=O)(O)O | inactive | inactive | inactive | inactive | inactive | inactive | inactive | inactive | inactive | 
6 | CCCCCl | inactive | inactive | inactive | inactive | inactive | inactive | inactive | inactive | inactive | 
7 | Cc1cccc(C)c1NC1=NCCCS1 | inactive | inactive | inactive | inactive | inactive | inactive | inactive | inactive | inactive | 
8 | C=C(Cl)Cl | inactive | inactive | inactive | inactive | inactive | inactive | inactive | inactive | inactive | 
9 | c1ccc2c(c1)sc1ccccc12 | inactive | inactive | inactive | inactive | inactive | inactive |  | inactive | inactive | inactive
10 | CCCCNC(=O)OCC#CI | 54.9 µM (active) | inactive | 54.9 µM (active) | inactive | 10.9 µM (active) and 4.9 µM (active) | 24.5 µM (active) | inactive |  | inactive | 
11 | C[C@H]1O[C@H](OC2[C@@H](O)[C@@H](O)C(O)[C@H](O)[C@H]2O)[C@@H](N)C[C@@H]1N=C(N)C(=O)O (stereo not given in full) | inactive | inactive | inactive | inactive | inactive | inactive |  | inactive | inactive | inactive
12 | CC(Oc1cccc(Cl)c1)C(=O)O (stereo not given) | inactive | inactive | inactive | inactive | inactive | inactive | inactive | inactive | inactive | 
13 | C=CCOCC1CO1 (stereo not given) | inactive | inactive | inactive | inactive | inactive | inactive | inactive | inactive | inactive | 
14 | OCCCl | inactive | inactive | inactive | inactive | inactive | inactive |  | inactive | inactive | inactive
15 | COC1=CC(=O)O[C@@H](/C=C/c2ccc3c(c2)OCO3)C1 | inactive | inactive | inactive | inactive | inactive | inactive | inactive | inactive | inactive | 
16 | O=C(Cl)OCCOCCOC(=O)Cl | inactive | inactive | inactive | inactive | inactive | inactive |  | inactive | inactive | inactive
17 | CC1(C)[C@H](C(=O)O[C@H](C#N)c2cccc(Oc3ccccc3)c2)[C@@H]1C=C(Br)Br | inactive | inactive | inactive | inactive | inactive | inactive | inactive | inactive | inactive | 
18 | C[C@H](N)[C@H](O)c1ccc(O)c(O)c1 | 19 µM (active) | 26.8 µM (active) | 21.3 µM (active) | 19 µM (active) | inactive | inactive | 21.3 µM (active) | inactive | 26.8 µM (active) | 
19 | CC1(C)CC(=O)CC(C)(C)N1[O] | inactive | inactive | inactive | inactive | inactive | inactive | inactive | inactive | inactive | 
20 | N#CC1(N=NC2(C#N)CCCCC2)CCCCC1 | inactive | inactive | inactive | inactive | inactive | inactive | inactive | inactive | inactive | 
21 | CCOC(=O)NC(O)C(Cl)(Cl)Cl (stereo not given) | inactive | inactive |  | inactive | inactive | inactive | inactive | inactive | inactive | inactive
22 | Oc1cccc(Cl)c1 | inactive | inactive |  | inactive | inactive | inactive | inactive | inactive | inactive | inactive
23 | COCc1cnc(C2=NC(C)(C(C)C)C(=O)N2)c(C(=O)O)c1 (stereo not given) | inactive | inactive |  | inactive | inactive | inactive | inactive | inactive | inactive | inactive
